Measured values published in the supplement of paper PMC10849652.
About 8,800 targets were measured; listed, in parts, are those with a hit and a random draw of the rest. About 0.5% of all pairs of compound and target were hits. Values without a mark were called inactive.

Columns and labels:
Experiment in all cases: log2 fold change, soluble protein after heating vs DMSO (PISA); higher = thermal stabilisation; K562 lysate, 10 uM; active = over 0.2 and 3.5 SD of the protein, either way, in both replicates (recomputed)
alvocidib = compound: CN1CC[C@H](c2c(O)cc(O)c3c(=O)cc(-c4ccccc4Cl)oc23)[C@H](O)C1 [alvocidib]
Outline: (§1)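 K562 pellets were dounce-homogenised in PBS pH 7.4 containing 1 mM MgCl2, and the crude extract, at 1 mg/mL protein, was exposed to 10 μM compound for 30 min. Aliquots were heated for 3 min across 48°C-58°C, pooled, brought to 0.5% NP-40 at 4°C and spun at 21,000xg for 90 min, with the supernatant taken as soluble protein. TMTpro 16plex LC-MS/MS with equalised channel sums quantified that protein. Values are log-two fold changes in thermal stability relative to solvent controls, taken from duplicates.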

Tubastatin A = compound: CN1CCc2c(c3ccccc3n2Cc2ccc(C(=O)NO)cc2)C1 [Tubastatin A]
Outline: as §1

[1] = compound: CNC(=O)C1=CC=CC=C1NC2=NC(=NC=C2Cl)NC3=C(C=C(C=C3)N4CCOCC4)OC
Outline: as §1

defactinib = compound: CNC(=O)c1ccc(Nc2ncc(C(F)(F)F)c(NCc3nccnc3N(C)S(C)(=O)=O)n2)cc1 [defactinib]
Outline: as §1

encorafenib = compound: COC(=O)N[C@@H](C)CNc1nccc(-c2cn(C(C)C)nc2-c2cc(Cl)cc(NS(C)(=O)=O)c2F)n1 [encorafenib]
Outline: as §1

[2] = compound: COC(=O)[C@H](CCSC)NC(=O)C1=C(C=C(C=C1)NC[C@H](CS)N)C2=CC=CC=C2
Outline: as §1

[3] = compound: COc1cc2nc(-c3cc(F)ccc3O)nc(N[C@@H]3CNC[C@H]3C(C)(C)O)c2cc1OC
Outline: as §1

[4] = compound: CNc1nc(-c2ccc3c(N)n[nH]c3c2)cc(N2C[C@@H](C(=O)NC3CCCCC3)CC[C@H]2C)n1
Outline: as §1

alisertib = compound: COc1cc(Nc2ncc3c(n2)-c2ccc(Cl)cc2C(c2c(F)cccc2OC)=NC3)ccc1C(=O)O [alisertib]
Outline: as §1

gefitinib = compound: COc1cc2ncnc(Nc3ccc(F)c(Cl)c3)c2cc1OCCCN1CCOCC1 [gefitinib]
Outline: as §1

Chain of UniProt Q8TEW8 (Q8TEW8 whole entry, looked up): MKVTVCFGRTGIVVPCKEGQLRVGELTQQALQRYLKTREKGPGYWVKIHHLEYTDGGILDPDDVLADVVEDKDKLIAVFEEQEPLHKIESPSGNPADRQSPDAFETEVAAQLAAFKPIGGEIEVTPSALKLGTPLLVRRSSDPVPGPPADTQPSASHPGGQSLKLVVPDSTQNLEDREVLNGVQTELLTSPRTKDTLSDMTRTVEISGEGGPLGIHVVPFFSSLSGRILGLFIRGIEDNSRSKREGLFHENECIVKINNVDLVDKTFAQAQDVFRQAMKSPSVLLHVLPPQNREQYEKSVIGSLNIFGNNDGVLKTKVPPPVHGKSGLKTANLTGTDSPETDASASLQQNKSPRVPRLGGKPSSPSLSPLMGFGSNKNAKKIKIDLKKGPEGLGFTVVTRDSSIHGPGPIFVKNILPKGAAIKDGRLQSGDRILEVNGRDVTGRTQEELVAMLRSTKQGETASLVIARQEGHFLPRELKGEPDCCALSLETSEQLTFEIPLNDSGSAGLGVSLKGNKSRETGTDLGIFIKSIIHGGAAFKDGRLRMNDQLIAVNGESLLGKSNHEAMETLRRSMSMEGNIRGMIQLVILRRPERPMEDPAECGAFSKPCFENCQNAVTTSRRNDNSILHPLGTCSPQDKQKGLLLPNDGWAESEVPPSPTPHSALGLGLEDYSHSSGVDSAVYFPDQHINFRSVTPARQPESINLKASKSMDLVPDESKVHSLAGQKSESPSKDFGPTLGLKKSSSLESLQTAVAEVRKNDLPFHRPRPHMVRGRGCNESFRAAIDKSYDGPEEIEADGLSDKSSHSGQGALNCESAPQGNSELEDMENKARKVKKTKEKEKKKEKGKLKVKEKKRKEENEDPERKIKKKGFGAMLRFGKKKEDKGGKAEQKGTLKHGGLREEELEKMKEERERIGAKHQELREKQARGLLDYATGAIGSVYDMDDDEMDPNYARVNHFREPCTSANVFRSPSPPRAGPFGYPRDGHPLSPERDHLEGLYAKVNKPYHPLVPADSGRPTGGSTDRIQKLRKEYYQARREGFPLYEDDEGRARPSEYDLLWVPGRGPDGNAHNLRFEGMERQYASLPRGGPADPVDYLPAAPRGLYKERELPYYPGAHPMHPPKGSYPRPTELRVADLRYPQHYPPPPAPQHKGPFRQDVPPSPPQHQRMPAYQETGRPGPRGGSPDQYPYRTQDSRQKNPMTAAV
Chain of UniProt Q9BXW6 (Q9BXW6 whole entry, looked up): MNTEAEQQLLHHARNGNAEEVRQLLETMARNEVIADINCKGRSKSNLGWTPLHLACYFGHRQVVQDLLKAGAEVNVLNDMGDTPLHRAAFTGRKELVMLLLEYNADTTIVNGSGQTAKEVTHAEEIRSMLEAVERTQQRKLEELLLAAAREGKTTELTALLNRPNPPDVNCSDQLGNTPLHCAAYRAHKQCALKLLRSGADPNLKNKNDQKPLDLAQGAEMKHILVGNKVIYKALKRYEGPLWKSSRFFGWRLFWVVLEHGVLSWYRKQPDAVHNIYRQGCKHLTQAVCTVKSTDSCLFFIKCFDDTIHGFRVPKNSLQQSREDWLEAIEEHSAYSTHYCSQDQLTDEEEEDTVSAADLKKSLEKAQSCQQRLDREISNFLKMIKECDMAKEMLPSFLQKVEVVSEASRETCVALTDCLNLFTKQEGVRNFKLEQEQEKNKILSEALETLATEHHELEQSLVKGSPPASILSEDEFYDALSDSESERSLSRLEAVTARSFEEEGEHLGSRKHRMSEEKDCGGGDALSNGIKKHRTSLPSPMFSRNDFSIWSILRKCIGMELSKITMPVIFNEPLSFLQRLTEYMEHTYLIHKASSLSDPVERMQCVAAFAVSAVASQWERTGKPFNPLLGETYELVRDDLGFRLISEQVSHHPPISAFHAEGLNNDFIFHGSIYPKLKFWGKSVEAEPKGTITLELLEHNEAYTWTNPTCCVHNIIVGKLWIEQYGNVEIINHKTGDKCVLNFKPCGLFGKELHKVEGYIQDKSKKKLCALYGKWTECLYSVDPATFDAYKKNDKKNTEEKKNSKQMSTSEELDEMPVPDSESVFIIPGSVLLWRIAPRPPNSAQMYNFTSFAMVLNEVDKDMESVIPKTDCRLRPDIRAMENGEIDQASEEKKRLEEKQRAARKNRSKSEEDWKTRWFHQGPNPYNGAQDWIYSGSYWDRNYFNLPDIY
Chain of UniProt Q9HD67 (Q9HD67 whole entry, looked up): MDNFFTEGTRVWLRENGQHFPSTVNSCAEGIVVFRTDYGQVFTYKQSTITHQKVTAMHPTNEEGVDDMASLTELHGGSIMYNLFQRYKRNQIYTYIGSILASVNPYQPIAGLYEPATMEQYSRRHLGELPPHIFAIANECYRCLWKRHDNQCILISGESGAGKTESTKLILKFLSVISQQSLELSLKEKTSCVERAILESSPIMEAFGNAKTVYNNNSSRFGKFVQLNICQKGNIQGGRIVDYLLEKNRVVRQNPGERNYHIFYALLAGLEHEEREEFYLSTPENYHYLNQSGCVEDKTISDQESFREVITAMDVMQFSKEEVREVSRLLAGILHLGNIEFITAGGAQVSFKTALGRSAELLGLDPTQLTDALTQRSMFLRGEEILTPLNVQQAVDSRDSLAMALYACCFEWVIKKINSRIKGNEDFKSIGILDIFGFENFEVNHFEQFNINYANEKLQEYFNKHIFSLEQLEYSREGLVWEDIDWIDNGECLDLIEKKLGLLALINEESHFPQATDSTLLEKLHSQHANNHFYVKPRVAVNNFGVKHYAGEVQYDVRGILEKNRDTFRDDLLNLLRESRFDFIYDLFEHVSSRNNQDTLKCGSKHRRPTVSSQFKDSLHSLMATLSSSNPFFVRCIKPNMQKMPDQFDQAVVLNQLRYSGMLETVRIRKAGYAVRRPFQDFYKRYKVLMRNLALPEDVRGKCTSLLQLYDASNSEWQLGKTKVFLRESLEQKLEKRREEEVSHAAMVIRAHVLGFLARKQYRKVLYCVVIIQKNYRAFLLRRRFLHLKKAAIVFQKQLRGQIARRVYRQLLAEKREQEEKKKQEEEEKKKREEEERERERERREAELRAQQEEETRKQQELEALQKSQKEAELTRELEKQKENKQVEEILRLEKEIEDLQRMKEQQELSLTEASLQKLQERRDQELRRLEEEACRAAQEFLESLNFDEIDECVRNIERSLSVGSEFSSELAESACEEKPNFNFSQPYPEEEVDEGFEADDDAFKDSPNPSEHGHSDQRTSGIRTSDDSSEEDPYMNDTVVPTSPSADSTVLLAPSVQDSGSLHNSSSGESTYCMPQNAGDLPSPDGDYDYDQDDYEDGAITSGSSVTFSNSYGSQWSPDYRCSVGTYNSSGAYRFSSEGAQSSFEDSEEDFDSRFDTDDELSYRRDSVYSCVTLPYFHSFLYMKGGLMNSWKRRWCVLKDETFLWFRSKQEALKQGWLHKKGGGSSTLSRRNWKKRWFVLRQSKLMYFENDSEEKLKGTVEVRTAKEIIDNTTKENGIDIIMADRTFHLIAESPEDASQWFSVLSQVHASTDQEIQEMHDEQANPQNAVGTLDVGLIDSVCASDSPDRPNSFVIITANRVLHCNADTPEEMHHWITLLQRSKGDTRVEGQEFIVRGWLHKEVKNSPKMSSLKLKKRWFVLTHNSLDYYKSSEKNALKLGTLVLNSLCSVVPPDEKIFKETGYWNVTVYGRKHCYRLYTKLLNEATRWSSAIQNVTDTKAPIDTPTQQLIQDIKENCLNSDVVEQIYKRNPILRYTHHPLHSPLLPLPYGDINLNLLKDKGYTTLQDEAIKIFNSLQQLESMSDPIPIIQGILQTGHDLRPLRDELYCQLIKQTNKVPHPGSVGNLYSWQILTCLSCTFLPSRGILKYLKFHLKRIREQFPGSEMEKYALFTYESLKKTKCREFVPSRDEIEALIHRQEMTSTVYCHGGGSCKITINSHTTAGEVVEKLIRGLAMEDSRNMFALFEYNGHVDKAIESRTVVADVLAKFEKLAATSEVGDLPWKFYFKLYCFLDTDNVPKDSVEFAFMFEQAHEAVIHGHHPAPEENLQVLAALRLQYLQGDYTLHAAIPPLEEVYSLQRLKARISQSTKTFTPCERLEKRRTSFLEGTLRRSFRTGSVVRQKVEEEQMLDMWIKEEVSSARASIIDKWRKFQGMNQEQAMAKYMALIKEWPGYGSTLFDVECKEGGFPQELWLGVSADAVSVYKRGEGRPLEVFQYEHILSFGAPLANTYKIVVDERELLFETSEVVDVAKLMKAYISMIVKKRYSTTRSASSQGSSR
Chain of UniProt Q13416 (Q13416 whole entry, looked up): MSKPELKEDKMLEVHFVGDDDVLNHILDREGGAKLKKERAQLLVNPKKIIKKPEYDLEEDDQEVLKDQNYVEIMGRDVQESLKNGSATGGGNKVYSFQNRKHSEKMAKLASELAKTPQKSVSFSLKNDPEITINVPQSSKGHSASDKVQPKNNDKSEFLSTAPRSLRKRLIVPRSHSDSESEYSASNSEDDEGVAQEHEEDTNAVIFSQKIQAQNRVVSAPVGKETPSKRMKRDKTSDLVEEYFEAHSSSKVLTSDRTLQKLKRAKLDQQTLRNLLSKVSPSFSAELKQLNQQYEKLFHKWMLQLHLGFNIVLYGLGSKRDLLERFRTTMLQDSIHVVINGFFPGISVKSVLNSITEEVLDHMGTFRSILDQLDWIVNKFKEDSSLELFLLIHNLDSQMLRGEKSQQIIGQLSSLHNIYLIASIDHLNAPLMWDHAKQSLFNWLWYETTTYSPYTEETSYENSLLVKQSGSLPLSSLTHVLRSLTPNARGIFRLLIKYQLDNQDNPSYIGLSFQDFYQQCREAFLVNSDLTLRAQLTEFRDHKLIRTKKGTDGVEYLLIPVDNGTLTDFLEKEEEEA
Chain of UniProt Q9UFN0 (Q9UFN0 whole entry, looked up): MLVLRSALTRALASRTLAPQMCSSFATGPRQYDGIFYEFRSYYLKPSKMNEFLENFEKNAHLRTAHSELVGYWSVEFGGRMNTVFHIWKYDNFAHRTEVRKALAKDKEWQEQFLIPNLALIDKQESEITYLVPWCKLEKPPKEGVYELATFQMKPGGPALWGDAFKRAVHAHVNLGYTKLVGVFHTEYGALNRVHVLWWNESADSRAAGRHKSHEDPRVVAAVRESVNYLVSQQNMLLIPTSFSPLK
Chain of UniProt P03928 (P03928 whole entry, looked up): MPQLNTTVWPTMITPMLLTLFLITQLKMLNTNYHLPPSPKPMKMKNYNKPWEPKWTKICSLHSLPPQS

Target	log2 fold change (alvocidib)	log2 fold change (Tubastatin A)	log2 fold change [1]	log2 fold change (defactinib)	log2 fold change (encorafenib)	log2 fold change [2]	log2 fold change [3]	log2 fold change [4]	log2 fold change (alisertib)	log2 fold change (gefitinib)
NSUN7 (UniProt Q8NE18)	-0.191	0.176	-0.001	-0.035	0.21	-0.026	-0.006			
OSGEP (UniProt Q9NPF4)	-0.062	0	-0.047	0	-0.008	0.016	0.007	0.03	0.045	-0.032
MT-ATP8 (UniProt P03928)	0.044	0.072	0.08	0.017	-0.071	-0.139	-0.078		-0.017	-0.081
NIPSNAP3A (UniProt Q9UFN0)	0.288 (active)	0.015	0.016	-0.021	0.016	-0.022	0.005	0.025	-0.023	-0.023
ORC1 (UniProt Q13415)					0.018	-0.188				
NRIP1 (UniProt P48552)	-0.145	0.001	-0.096				0.04	0.291	-0.21	-0.011
MYH6 (UniProt P13533)		0.142	-0.06		-0.048	0.082	0.206			
PARD3B (UniProt Q8TEW8)	-0.125		0.005					0.093		
NUDT5 (UniProt C9JYY9)			0.026		0.066	-0.029			-0.092	-0.075
OSBPL1A (UniProt Q9BXW6)	-0.035		0.091				0.048	0.099	-0.071	0.135
P2RY1 (UniProt P47900)	-0.025	0.06	-0.077		0.054	0.057	-0.068	-0.013		
PAPOLG (UniProt Q9BWT3)	-0.008	0.16	0.003	-0.025	0.063	0.098		0.085	-0.035	0.062
PAGE4 (UniProt O60829)	0.086	0.027	-0.072		-0.005	-0.086	0.057	-0.038		
NR2C2 isoform 2 (UniProt P49116)	0.075	-0.045	-0.03	0.058	-0.002	-0.022	-0.002	0.1		
MYO9A isoform 4 (UniProt B2RTY4)	0.034	-0.077	-0.013	-0.026			0.04	0.015	-0.035	0.009
MUC5AC (UniProt P98088)		-0.03							-0.233	0.013
MYO10 (UniProt Q9HD67)	0.048	0.211	-0.012	-0.106					0.021	0.087
NOCT (UniProt Q9UK39)		0.012	0.159		0.046	-0.01	-0.144	0.042	0.009	-0.088
NTMT1 (UniProt S4R338)							0.045			
MYLK (UniProt Q15746)	0.097			0.128	0.154	-0.008	-0.109		-0.001	0.071
ORC2 (UniProt Q13416)	0.034	-0.161	0.038	0.034	0.018	0.094	-0.002	-0.008	0.012	-0.011
